Measurements taken from paper PMC7862700, “An all-to-all approach to the identification of sequence-specific readers for epigenetic DNA modifications on cytosine”.

How the values were obtained:
Assay in all cases: DAPPL (digital affinity profiling via proximity ligation, sequencing); 10 mM Tris-HCl pH 7.5, 50 mM NaCl, 1 mM DTT, 4% glycerol, room temperature, 30 min; GST-TFs on glutathione beads, 16-mer random dsDNA library, 0.1% formaldehyde crosslink after washing; high values mean tight binding
FEV = target: T1, FEV (Homo sapiens, UniProt Q99581 1-238); conditions: protein: recombinant; tags: N-terminal GST; dsDNA, one strand shown
T1 sequence: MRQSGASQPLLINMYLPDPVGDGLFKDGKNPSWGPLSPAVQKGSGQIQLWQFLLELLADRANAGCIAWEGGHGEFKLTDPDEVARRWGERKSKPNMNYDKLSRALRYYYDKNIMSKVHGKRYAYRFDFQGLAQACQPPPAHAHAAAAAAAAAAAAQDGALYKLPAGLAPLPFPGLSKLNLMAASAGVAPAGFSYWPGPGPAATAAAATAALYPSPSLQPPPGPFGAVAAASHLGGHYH
In short: (§1)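 After expression in yeast as GST fusions, human transcription factors were bound to glutathione beads, DNA-barcoded and mixed with a tag-only sample. The pools were incubated with 200 nmole of a 16-mer random double-stranded DNA library in Tris/NaCl/DTT/glycerol buffer (30 min, room temperature), washed and crosslinked with 0.1% formaldehyde. Proximity ligation with BsaI/T4 ligase ran for 1 h at 37 °C, before PCR amplification and sequencing on an Illumina NextSeq500. Binding signal is a hexamer's read frequency for a factor divided by its frequency for the tag-only sample.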

ETV5 = ETV5 (Homo sapiens, UniProt P41161 1-510); conditions: protein: recombinant; tags: N-terminal GST; dsDNA, one strand shown
In short: as §1

HSF1 = HSF1 (Homo sapiens, UniProt Q00613 1-529); conditions: protein: recombinant; tags: N-terminal GST; chain copies: 3; dsDNA, one strand shown
In short: as §1

SPIC = target: T2, SPIC (Homo sapiens, UniProt Q8N5J4 1-248); conditions: protein: recombinant; tags: N-terminal GST; dsDNA, one strand shown
T2 sequence: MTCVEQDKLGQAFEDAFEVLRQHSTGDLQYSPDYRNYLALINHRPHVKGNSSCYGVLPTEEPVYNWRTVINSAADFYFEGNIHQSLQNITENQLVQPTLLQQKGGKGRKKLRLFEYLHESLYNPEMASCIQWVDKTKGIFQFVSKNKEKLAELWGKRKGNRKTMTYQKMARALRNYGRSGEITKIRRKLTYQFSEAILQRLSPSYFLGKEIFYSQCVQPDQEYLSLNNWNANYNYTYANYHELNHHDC
In short: as §1

ELF4 = ELF4 (Homo sapiens, UniProt Q99607 1-663); conditions: protein: recombinant; tags: N-terminal GST; dsDNA, one strand shown
In short: as §1

ELK4 = target: T3, ELK4 (Homo sapiens, UniProt P28324-2 1-405); conditions: protein: recombinant; tags: N-terminal GST; dsDNA, one strand shown
T3 sequence: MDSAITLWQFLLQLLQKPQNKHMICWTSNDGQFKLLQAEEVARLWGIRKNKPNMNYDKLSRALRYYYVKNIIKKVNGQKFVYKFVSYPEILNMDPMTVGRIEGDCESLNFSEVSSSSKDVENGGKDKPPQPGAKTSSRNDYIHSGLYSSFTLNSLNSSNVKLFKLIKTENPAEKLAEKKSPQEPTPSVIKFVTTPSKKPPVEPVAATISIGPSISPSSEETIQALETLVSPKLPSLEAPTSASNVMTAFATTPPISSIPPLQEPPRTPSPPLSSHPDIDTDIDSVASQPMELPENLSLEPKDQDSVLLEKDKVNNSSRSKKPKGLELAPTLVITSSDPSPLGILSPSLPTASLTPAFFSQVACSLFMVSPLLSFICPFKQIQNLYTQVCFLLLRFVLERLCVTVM
In short: as §1

ETV2 = target: T4, ETV2 (Homo sapiens, UniProt O00321 1-342); conditions: protein: recombinant; tags: N-terminal GST; dsDNA, one strand shown
T4 sequence: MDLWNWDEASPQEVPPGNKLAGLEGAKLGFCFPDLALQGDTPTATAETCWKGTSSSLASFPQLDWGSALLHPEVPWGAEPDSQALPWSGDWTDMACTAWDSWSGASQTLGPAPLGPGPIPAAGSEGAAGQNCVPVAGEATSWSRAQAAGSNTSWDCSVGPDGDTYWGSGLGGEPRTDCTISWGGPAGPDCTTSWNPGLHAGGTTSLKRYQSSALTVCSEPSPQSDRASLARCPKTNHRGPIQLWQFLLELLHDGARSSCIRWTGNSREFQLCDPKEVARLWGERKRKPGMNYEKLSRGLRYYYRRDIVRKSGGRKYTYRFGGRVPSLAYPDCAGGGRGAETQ
In short: as §1

ELF3 = target: T5, ELF3 (Homo sapiens, UniProt P78545 1-371); conditions: protein: recombinant; tags: N-terminal GST; dsDNA, one strand shown
T5 sequence: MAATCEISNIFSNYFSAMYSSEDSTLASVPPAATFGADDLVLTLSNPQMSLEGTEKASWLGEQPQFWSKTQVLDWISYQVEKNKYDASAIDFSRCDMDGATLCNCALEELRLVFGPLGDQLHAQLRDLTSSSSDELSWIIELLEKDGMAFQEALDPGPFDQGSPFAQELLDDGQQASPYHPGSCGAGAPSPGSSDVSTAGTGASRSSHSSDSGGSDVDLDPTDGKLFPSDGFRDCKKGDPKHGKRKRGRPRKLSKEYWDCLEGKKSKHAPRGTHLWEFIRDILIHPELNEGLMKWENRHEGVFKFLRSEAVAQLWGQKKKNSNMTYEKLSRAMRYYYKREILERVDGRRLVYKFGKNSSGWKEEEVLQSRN
In short: as §1

CRX = CRX (Homo sapiens, UniProt O43186 1-299); conditions: protein: recombinant; tags: N-terminal GST; dsDNA, one strand shown
In short: as §1

ETV1 = ETV1 (Homo sapiens, UniProt P50549 1-477); conditions: protein: recombinant; tags: N-terminal GST; dsDNA, one strand shown
In short: as §1

ERF = target: T6, ERF (Homo sapiens, UniProt P50548 1-548); conditions: protein: recombinant; tags: N-terminal GST; dsDNA, one strand shown
T6 sequence: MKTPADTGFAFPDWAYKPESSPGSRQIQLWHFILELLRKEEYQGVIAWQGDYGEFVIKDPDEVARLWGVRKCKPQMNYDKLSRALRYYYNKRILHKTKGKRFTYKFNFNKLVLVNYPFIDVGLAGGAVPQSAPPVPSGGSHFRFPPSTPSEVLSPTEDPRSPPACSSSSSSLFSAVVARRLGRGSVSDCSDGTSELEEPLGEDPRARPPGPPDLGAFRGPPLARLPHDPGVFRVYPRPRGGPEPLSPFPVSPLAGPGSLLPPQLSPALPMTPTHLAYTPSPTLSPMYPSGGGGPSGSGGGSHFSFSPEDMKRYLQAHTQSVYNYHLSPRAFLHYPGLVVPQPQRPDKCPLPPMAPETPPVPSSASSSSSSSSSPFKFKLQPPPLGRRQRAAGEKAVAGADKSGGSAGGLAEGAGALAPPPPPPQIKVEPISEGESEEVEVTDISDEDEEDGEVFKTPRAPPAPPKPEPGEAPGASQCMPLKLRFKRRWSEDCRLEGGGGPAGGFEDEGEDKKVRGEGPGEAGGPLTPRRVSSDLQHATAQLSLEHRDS
In short: as §1

ETV3L = target: T7, ETV3L (Homo sapiens, UniProt Q6ZN32 1-361); conditions: protein: recombinant; tags: N-terminal GST; dsDNA, one strand shown
T7 sequence: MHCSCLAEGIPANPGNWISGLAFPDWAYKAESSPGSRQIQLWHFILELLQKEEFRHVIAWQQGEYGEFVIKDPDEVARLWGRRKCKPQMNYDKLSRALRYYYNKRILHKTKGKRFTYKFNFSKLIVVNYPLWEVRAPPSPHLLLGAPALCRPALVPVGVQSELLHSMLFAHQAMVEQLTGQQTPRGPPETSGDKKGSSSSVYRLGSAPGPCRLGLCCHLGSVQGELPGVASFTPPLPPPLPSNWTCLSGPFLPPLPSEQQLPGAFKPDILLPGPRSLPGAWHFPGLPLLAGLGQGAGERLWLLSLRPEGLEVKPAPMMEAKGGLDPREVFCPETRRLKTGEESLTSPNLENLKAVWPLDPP
In short: as §1

ETS2 = target: T8, ETS2 (Homo sapiens, UniProt P15036 1-469); conditions: protein: recombinant; tags: N-terminal GST; dsDNA, one strand shown
T8 sequence: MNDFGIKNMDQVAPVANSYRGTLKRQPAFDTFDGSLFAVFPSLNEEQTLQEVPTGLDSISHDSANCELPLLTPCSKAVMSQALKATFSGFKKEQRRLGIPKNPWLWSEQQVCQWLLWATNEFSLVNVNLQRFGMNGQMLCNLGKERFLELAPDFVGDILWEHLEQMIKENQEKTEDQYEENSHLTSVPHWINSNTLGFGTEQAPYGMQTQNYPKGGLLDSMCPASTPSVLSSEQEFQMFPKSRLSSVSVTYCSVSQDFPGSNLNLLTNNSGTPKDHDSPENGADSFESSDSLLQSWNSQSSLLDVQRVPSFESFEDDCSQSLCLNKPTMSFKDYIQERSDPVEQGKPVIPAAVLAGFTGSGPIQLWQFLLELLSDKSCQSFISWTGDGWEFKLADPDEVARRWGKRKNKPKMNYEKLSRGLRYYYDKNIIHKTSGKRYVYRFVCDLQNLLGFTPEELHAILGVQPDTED
In short: as §1

SPDEF = target: T9, SPDEF (Homo sapiens, UniProt O95238 1-335); conditions: protein: recombinant; tags: N-terminal GST; dsDNA, one strand shown
T9 sequence: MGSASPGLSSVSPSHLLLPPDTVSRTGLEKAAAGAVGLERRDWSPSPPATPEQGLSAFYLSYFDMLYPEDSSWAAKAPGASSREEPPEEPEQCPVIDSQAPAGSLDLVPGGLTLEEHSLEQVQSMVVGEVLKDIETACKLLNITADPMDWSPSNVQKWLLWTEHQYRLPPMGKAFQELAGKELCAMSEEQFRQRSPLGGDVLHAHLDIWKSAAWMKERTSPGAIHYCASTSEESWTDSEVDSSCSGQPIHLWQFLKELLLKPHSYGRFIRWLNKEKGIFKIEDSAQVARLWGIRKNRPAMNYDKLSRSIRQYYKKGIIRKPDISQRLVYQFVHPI
In short: as §1

ETV7 = target: T10, ETV7 (Homo sapiens, UniProt Q9Y603 1-341); conditions: protein: recombinant; tags: N-terminal GST; dsDNA, one strand shown
T10 sequence: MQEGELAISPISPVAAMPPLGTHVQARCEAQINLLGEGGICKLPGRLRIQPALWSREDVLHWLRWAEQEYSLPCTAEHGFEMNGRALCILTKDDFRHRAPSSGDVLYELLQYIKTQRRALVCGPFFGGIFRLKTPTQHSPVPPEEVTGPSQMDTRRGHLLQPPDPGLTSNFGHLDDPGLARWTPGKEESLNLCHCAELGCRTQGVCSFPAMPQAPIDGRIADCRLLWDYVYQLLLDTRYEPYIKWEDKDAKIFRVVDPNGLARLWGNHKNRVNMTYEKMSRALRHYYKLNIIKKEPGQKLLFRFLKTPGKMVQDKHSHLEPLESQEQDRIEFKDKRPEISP
In short: as §1

ELF5 = target: T11, ELF5 (Homo sapiens, UniProt Q9UKW6-2 1-255); conditions: protein: recombinant; tags: N-terminal GST; dsDNA, one strand shown
T11 sequence: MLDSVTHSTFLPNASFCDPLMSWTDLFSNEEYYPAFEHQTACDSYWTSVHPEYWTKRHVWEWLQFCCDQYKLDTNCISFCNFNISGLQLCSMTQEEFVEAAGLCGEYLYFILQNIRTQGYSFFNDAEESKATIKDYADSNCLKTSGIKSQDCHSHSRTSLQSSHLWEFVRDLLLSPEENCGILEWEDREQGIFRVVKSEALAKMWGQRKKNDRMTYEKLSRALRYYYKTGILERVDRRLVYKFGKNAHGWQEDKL
In short: as §1

ETV3 = target: T12, ETV3 (Homo sapiens, UniProt P41162-2 1-143); conditions: protein: recombinant; tags: N-terminal GST; dsDNA, one strand shown
T12 sequence: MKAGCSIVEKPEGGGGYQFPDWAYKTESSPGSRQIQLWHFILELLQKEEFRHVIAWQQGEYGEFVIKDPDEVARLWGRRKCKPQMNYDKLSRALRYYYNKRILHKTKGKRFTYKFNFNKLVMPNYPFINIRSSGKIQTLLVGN
In short: as §1

ETV6 = ETV6 (Homo sapiens, UniProt P41212 1-452); conditions: protein: recombinant; tags: N-terminal GST; dsDNA, one strand shown
In short: as §1

Chain of CRX (O43186 whole entry): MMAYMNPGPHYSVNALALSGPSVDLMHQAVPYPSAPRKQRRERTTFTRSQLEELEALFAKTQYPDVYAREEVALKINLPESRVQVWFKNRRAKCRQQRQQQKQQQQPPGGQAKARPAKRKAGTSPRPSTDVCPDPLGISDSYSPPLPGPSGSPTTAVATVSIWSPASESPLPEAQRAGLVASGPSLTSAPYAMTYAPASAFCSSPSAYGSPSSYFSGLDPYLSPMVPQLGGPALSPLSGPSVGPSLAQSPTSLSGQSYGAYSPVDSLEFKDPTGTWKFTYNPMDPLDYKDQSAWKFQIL
Chain of ETV1 (P50549 whole entry): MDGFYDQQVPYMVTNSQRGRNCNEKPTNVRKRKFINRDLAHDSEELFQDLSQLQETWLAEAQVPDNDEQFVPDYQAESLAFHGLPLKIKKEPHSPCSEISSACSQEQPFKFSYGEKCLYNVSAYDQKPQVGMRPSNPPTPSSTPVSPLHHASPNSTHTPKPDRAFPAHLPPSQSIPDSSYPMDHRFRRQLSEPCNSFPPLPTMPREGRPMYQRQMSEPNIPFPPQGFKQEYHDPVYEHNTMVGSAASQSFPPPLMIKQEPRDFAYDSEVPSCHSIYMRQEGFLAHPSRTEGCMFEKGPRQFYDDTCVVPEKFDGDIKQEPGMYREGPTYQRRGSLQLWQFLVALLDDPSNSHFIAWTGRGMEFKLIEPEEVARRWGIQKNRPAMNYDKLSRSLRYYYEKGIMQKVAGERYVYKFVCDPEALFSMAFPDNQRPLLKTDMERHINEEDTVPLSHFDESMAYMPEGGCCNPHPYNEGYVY
Chain of HSF1 (Q00613 whole entry): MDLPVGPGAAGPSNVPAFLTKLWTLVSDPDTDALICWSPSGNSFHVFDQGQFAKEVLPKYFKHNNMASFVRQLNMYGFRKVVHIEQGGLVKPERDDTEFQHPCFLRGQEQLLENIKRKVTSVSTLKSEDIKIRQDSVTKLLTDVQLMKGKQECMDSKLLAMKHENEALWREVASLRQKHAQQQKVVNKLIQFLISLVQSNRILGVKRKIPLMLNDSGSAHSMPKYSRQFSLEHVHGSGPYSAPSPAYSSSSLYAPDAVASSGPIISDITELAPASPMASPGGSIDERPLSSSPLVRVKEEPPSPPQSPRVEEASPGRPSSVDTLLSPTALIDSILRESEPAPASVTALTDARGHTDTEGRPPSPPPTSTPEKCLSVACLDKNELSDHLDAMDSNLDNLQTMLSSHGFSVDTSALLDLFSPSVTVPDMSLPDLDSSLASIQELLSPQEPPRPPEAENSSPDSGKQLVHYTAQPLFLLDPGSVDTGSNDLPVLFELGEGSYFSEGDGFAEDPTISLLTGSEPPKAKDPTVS
Chain of ETV5 (P41161 whole entry): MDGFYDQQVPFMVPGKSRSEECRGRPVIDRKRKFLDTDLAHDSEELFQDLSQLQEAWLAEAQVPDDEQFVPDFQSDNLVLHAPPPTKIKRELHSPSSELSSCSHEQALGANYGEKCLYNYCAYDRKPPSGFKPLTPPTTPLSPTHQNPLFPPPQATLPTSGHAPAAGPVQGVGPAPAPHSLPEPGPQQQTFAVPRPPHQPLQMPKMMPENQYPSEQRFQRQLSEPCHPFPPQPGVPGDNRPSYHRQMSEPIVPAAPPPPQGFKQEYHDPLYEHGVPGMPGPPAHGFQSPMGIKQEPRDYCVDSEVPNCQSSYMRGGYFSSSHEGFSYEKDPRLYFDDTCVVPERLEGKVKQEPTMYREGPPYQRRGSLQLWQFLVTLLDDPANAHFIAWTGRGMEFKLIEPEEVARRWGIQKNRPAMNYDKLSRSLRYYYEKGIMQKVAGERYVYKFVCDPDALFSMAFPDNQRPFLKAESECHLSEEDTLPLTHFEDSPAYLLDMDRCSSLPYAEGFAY
Chain of ETV6 (P41212 whole entry): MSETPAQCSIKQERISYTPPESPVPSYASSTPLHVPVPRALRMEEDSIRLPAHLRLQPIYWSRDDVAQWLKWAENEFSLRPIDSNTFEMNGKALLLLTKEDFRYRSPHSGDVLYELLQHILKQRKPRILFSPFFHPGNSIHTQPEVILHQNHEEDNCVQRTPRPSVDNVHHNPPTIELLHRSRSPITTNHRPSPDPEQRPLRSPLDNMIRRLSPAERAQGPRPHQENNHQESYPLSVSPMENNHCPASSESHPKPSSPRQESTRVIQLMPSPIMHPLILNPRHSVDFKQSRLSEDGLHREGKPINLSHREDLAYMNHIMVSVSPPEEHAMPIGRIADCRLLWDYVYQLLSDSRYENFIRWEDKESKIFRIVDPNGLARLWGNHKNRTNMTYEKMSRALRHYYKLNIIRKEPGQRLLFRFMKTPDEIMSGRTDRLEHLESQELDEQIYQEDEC
Chain of ELF4 (Q99607 whole entry): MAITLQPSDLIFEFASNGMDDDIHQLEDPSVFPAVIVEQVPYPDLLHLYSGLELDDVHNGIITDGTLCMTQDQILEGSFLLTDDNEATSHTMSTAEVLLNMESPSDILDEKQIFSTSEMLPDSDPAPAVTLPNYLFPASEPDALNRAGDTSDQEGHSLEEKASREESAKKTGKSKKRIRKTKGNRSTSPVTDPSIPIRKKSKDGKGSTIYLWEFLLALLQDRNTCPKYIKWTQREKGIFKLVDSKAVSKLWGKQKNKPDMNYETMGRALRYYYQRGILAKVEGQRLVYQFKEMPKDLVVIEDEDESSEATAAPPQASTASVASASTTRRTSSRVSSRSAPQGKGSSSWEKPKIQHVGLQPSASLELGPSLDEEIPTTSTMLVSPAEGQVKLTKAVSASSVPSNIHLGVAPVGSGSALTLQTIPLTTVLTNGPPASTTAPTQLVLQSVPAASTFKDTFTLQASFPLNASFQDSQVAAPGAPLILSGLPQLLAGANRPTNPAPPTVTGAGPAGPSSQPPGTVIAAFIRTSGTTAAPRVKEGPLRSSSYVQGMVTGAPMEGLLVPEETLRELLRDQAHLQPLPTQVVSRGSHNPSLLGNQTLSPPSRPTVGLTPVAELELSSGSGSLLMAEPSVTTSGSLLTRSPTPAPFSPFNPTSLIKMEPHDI

For CTCCCG, the binding signal (FEV) was 1.61 fold enrichment (6-mer frequency, TF over GST control), the binding signal (ETV5) was 1.59 fold enrichment (6-mer frequency, TF over GST control) and the binding signal (HSF1) was 1.5 fold enrichment (6-mer frequency, TF over GST control). For the same sequence, the binding signal (SPIC) was 1.77 fold enrichment (6-mer frequency, TF over GST control), the binding signal (ELF4) was 1.68 fold enrichment (6-mer frequency, TF over GST control) and the binding signal (ELK4) was 1.46 fold enrichment (6-mer frequency, TF over GST control). For the same sequence, the binding signal (ETV2) was 1.25 fold enrichment (6-mer frequency, TF over GST control), the binding signal (ELF3) was 1.69 fold enrichment (6-mer frequency, TF over GST control) and the binding signal (CRX) was 1.27 fold enrichment (6-mer frequency, TF over GST control). For the same sequence, the binding signal (ETV1) was 1.5 fold enrichment (6-mer frequency, TF over GST control), the binding signal (ERF) was 1.42 fold enrichment (6-mer frequency, TF over GST control) and the binding signal (ETV3L) was 1.43 fold enrichment (6-mer frequency, TF over GST control). The binding signal (ETS2) was 1.52 fold enrichment (6-mer frequency, TF over GST control), the binding signal (SPDEF) was 1.65 fold enrichment (6-mer frequency, TF over GST control) and the binding signal (ETV7) was 1.73 fold enrichment (6-mer frequency, TF over GST control). For the same sequence, the binding signal (ELF5) was 1.74 fold enrichment (6-mer frequency, TF over GST control), the binding signal (ETV3) was 1.53 fold enrichment (6-mer frequency, TF over GST control) and the binding signal (ETV6) was 1.57 fold enrichment (6-mer frequency, TF over GST control).
